# From PubChem BioAssay (NCI)
# The panel holds about 79,000 compounds, 15% with a hit somewhere; the sample as a whole holds those more often. Activity calls are given as the source filed them. Cut-off read from the data, not from the text of the source: active = growth inhibition above about 70%; inactive = the rest.
# Columns and labels:
# [1] = NCI Yeast Anticancer Drug Screen. Data for the rad50 strain (AID 155);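 note: 0% = growth of vehicle-only cultures of the same strain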; conditions: S. cerevisiae rad50 strain growth inhibition; at 50.0 µM; stronger effect = higher value
# In short: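 Growth of the mutant yeast was measured after compound exposure and referenced to vehicle-treated cultures.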
# [2] = NCI Yeast Anticancer Drug Screen. Data for the mec2-1 strain (AID 157); conditions: S. cerevisiae mec2-1 strain, at 50.0 µM, stronger effect = higher value
# In short: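 Test agents were screened against the mec2-1 yeast strain, with defined DNA repair or cell cycle alteration. Growth was scored as inhibition against vehicle-only controls.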
# [3] = NCI Yeast Anticancer Drug Screen. Data for the sgs1 mgt1 strain (AID 161);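 note: 0% = growth of cultures given vehicle only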; conditions: S. cerevisiae sgs1 mgt1 strain, at 50.0 µM, stronger effect = higher value
# In short: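 Inhibition of yeast growth, normalised to vehicle-treated controls, is reported for a strain bearing genetic alterations in DNA damage repair.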
# [4] = NCI Yeast Anticancer Drug Screen. Data for the cln2 rad14 strain (AID 165);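 note: 0% = growth equal to vehicle treated cultures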; conditions: S. cerevisiae cln2 rad14 strain, at 50.0 µM, stronger effect = higher value
# In short: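 Growth of compound-exposed yeast (cln2 rad14 genotype) measured and expressed as inhibition relative to vehicle.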
# [5] = NCI Yeast Anticancer Drug Screen. Data for the bub3 strain (AID 167); conditions: S. cerevisiae bub3 mutant strain, at 50.0 µM, stronger effect = higher value
# In short: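 Whole-cell yeast assay. The mutant strain was incubated with compounds, and growth inhibition was determined by comparison with vehicle-treated cells.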
# [6] = NCI Yeast Anticancer Drug Screen. Data for the mlh1 rad18 strain (AID 175); conditions: S. cerevisiae mlh1 rad18 strain growth inhibition; at 50.0 µM; stronger effect = higher value
# In short: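 In this whole-cell yeast screen, a strain with altered DNA damage repair is challenged with compound, and its growth is measured against matched vehicle-treated controls.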
Compound,growth inhibition [1],growth inhibition [2],growth inhibition [3],growth inhibition [4],growth inhibition [5],growth inhibition [6]
O=c1cccc2n1CC1CNCC2C1 (configuration not stated),10.6% (inactive),13.4% (inactive),-16.2% (inactive),7.65% (inactive),15.7% (inactive),-22.1% (inactive)
O.O.[NH-]C1(C(=O)O)CCCC1.[NH-]C1(C(=O)O)CCCC1.[Ni+2],-12% (inactive),-15.9% (inactive),-16.6% (inactive),19.4% (inactive),-48.9% (inactive),-17.4% (inactive)
CCCO[As](=O)(OCCC)OCCC,5.55% (inactive),6.95% (inactive),5.8% (inactive),11.8% (inactive),24.1% (inactive),-9.1% (inactive)
Clc1ccc([As](c2ccc(Cl)cc2)c2ccc(Cl)cc2)cc1,77.5% (active),48.1% (inactive),74.3% (active),13.7% (inactive),30.5% (inactive),48.4% (inactive)
O=C1C=CC(=O)c2c(O)cccc21,27.4% (inactive),13.2% (inactive),38% (inactive),15.4% (inactive),41.3% (inactive),29.2% (inactive)
CCC(CC)CNC(=O)C(C)Br (configuration not stated),2.05% (inactive),1.85% (inactive),-1.95% (inactive),3.05% (inactive),7.2% (inactive),-3.65% (inactive)
CC(C)CCC1(CC[N+](C)(C)C)C(=O)NC(=O)NC1=O,5.95% (inactive),-9.85% (inactive),6.15% (inactive),-29.2% (inactive),10.7% (inactive),-7.05% (inactive)
CC(C)(C)c1ccc(OP(=O)(Oc2ccccc2)Oc2ccccc2)cc1,15.9% (inactive),0.05% (inactive),-8.15% (inactive),-30.9% (inactive),24.1% (inactive),33.9% (inactive)
CC1CN=C(Nc2ccc(F)c(Cl)c2)S1 (configuration not stated),-14.4% (inactive),-16.1% (inactive),-44.9% (inactive),8.65% (inactive),-0.25% (inactive),-22.9% (inactive)
O=C(Nc1ccc(Cl)cc1C(=O)c1ccccc1)c1ccc(Cl)cc1,-5.95% (inactive),10.1% (inactive),4.25% (inactive),-2% (inactive),25.9% (inactive),9.55% (inactive)
CC12OCCN1CCO2,10.9% (inactive),-3.25% (inactive),11.8% (inactive),5.45% (inactive),12.8% (inactive),4% (inactive)
Nc1ccc(Cl)c(C(F)(F)F)c1,0.85% (inactive),-16.6% (inactive),-12.1% (inactive),-18.4% (inactive),-1% (inactive),2.6% (inactive)
OC[CH2][Hg][I],99.8% (active),99.8% (active),99.8% (active),99.8% (active),99.8% (active),99.8% (active)
CC(C)CC1N=C(NN=C2CCCCC2)SP1(=O)NNc1ncccn1 (configuration not stated),1.25% (inactive),7.15% (inactive),12.5% (inactive),2.35% (inactive),0.4% (inactive),-0.1% (inactive)
CCC(C)Sc1ccccc1OC(=O)NC (configuration not stated),-10.4% (inactive),7.05% (inactive),0.5% (inactive),-16.6% (inactive),9.85% (inactive),24.1% (inactive)
NC1=C(c2nc(-c3ccccc3)cs2)C(c2ccco2)c2c(c3ccccc3oc2=O)O1 (configuration not stated),-4.7% (inactive),5.05% (inactive),23.8% (inactive),13.2% (inactive),6.35% (inactive),12.9% (inactive)
COc1cc(C(N)Cc2ccccc2)ccc1O (configuration not stated),-9.85% (inactive),1% (inactive),-1.25% (inactive),-33.1% (inactive),26.6% (inactive),4.6% (inactive)
O=C(O)CC(=O)O.[Ti].[c-]1[c-][c-][cH-][c-]1.[c-]1[c-][c-][cH-][c-]1,-12.4% (inactive),-5.75% (inactive),-6.8% (inactive),-51.6% (inactive),0.2% (inactive),-0.95% (inactive)
CCCCCCC(=O)O[C@H]1CC[C@H]2[C@@H]3CCC4C/C(=N/NC(=O)c5cccc6c(=O)c7ccccc7[nH]c56)C=C(C)[C@]4(C)[C@H]3CC[C@]12C (some centres not stated),3.1% (inactive),-0.85% (inactive),16.6% (inactive),24.7% (inactive),8.45% (inactive),-55.3% (inactive)
COC(=O)[C@H]1[C@@H](O)[C@@]2(O)c3c(OC)cc(OC)cc3O[C@@]2(c2ccc3c(c2)OCO3)[C@@H]1c1ccccc1,89% (active),92.5% (active),91% (active),90.2% (active),88.2% (active),92.2% (active)
C[CH2][Sn]([CH2]C)([O]C(=O)c1ccccc1F)[O]C(=O)c1ccccc1F,-8.75% (inactive),27.6% (inactive),4.1% (inactive),22.6% (inactive),22.8% (inactive),28.1% (inactive)

Compound,growth inhibition [1],growth inhibition [2],growth inhibition [3],growth inhibition [4],growth inhibition [5],growth inhibition [6]
CCCCSCCC(N)P(=O)(O)O (configuration not stated),-68.8% (inactive),-62.4% (inactive),-42.4% (inactive),2.8% (inactive),-15.2% (inactive),-44.1% (inactive)
COc1ccc2[nH]cc(CCN)c2c1,3.95% (inactive),-12.4% (inactive),-13.5% (inactive),-10.4% (inactive),3.6% (inactive),-24.1% (inactive)
CN1CCC(C(O)(c2ccccc2)c2ccccc2)CC1,-1.95% (inactive),-11.3% (inactive),12.3% (inactive),-39.1% (inactive),-6.45% (inactive),-25.4% (inactive)
CCOC(=O)CC(=Nc1cc(C)on1)N(CC)CC,0.95% (inactive),-19.2% (inactive),6.3% (inactive),9.95% (inactive),-9.75% (inactive),-17.1% (inactive)
CN(C)CCc1ccc(Cl)cc1Cl,11.1% (inactive),14.3% (inactive),-2.5% (inactive),6.6% (inactive),3.75% (inactive),22.4% (inactive)
CC(=O)Nc1ncc2ccccc2c1-c1ccc(NC(=O)CCN(CCCl)CCCl)cc1,84.5% (active),-0.45% (inactive),12.2% (inactive),-30.1% (inactive),17.6% (inactive),-9.2% (inactive)
C/C=C1/CN2CCC34C(=C(C(=O)OC)C1CC23)Nc1ccc(O)cc14 (configuration not stated),2.9% (inactive),2.3% (inactive),27.7% (inactive),-4.05% (inactive),1.65% (inactive),-61% (inactive)
C[C@]12Cc3sc(N)nc3C[C@@H]1CC[C@@H]1[C@@H]2CC[C@@]2(C)[C@H]1CC[C@]2(C)O,-21.5% (inactive),-18.4% (inactive),11% (inactive),-32% (inactive),25.6% (inactive),-4.95% (inactive)
COC1=CC(=Nc2ccc(N(CCCl)CCCl)cc2)C=CC1=O,17.6% (inactive),26.8% (inactive),14.3% (inactive),11.4% (inactive),15.1% (inactive),28.6% (inactive)
CC1(CCN)COC(c2ccccc2)(c2ccccc2)OC1 (tested in a mixture with another compound),20.1% (inactive),4.15% (inactive),-0.7% (inactive),31.4% (inactive),10.2% (inactive),43.2% (inactive)
O=P(O)(O)c1ccccc1 (tested in a mixture with another compound),-28.9% (inactive),-6.45% (inactive),-15.2% (inactive),-35.1% (inactive),-31.9% (inactive),2.7% (inactive)
COc1cc2[nH]cc(CN(C)C)c2cc1OC,3% (inactive),-0.55% (inactive),-11.2% (inactive),-18.9% (inactive),-0.25% (inactive),-7.35% (inactive)
CC(=O)c1ccc(NC(O)C(Cl)(Cl)Cl)cc1 (configuration not stated),5.75% (inactive),18.9% (inactive),-0.25% (inactive),-12.2% (inactive),18.8% (inactive),22.4% (inactive)
CCOC(=O)C1=C(OC(OCC)C(CC)[Se]c2ccccc2)CCC1 (configuration not stated),50.4% (inactive),10.6% (inactive),40% (inactive),22.4% (inactive),22.7% (inactive),39.9% (inactive)
CCCCCCCCCl,14.7% (inactive),-4.7% (inactive),7.75% (inactive),20.1% (inactive),8.4% (inactive),-8.5% (inactive)
CC1([N+](=O)[O-])COP(=O)(NCc2ccccc2)OC1 (configuration not stated),11.9% (inactive),-20.9% (inactive),-9.3% (inactive),-4.8% (inactive),6.2% (inactive),2.35% (inactive)
COP(=O)(OC)/C(C#N)=C/c1ccco1,-35.3% (inactive),-29.1% (inactive),-46.5% (inactive),-27.8% (inactive),-42.6% (inactive),-41.1% (inactive)
COc1cc([C@@H]2c3cc4c(cc3C[C@H]3COC(=O)[C@@H]32)OCO4)cc(OC)c1OC,5.2% (inactive),-3.05% (inactive),10.2% (inactive),27.6% (inactive),24.4% (inactive),13.6% (inactive)
CC1=CC2OC3CC(OC(=O)/C=C/C=C/C(OCCC4=CC(=O)OC4)C(C)O)C(C)(C2(CO)CC1)C31CO1 (configuration not stated),31.8% (inactive),-0.7% (inactive),11.6% (inactive),25.2% (inactive),8.5% (inactive),-2.2% (inactive)
CC1C2Cc3ccc(O)cc3C1(C)CCN2CCC(=O)c1ccccc1 (configuration not stated),-8.85% (inactive),1.4% (inactive),-7.3% (inactive),18.2% (inactive),5.6% (inactive),9.55% (inactive)
CCOC(=O)C(Br)C(C)Br (configuration not stated),-13.4% (inactive),-39.5% (inactive),-23.1% (inactive),7.1% (inactive),-9.65% (inactive),-22.5% (inactive)
